Data published in PubChem BioAssay AID422 (Emory University Molecular Libraries Screening Center, 2006).
Several values for one entry are separate records, joined by “and”; a condition that tells them apart may be missing. Equal entries are not always repeated. The campaign covered roughly 160,000 compounds. About 310 (0.19%) were called active. Cut-off read from the data, not from the text of the source: active = inhibition above about 30%; inactive = the rest. The list comes from a sample in which actives are over-represented; it also holds similar structures and randomly drawn compounds. Some compounds were tested as several samples or in several runs, with calls that do not always agree.

Each compound was assayed against 14-3-3 protein gamma (Homo sapiens) (UniProt P61981) (assay: modulators of 14-3-3 gamma protein binding, primary screen, biochemical, fluorescence polarization (AID 422;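 note: 0% = protein plus tracer without compound and 100% = blank with tracer alone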)). Settings: FP, 14-3-3gamma / TMR-pS259-Raf peptide binding; at 40 µM; stronger effect = higher value.
Chain of 14-3-3 protein gamma (Homo sapiens) (P61981 whole entry, looked up): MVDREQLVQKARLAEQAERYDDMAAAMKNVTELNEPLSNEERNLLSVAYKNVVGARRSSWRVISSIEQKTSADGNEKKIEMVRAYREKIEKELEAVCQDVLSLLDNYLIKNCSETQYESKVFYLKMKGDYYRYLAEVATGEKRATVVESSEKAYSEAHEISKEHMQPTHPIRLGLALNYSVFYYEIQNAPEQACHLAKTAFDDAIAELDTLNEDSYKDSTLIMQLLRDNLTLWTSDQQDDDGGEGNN

SMILES	inhibition
CC(C)(c1ccc(NC(=O)C(F)(F)F)cc1)c1ccc(NC(=O)C(F)(F)F)cc1	-13.8% (inactive)
COc1ccc(CSc2n[nH]c(C)n2)cc1Cl	-0.37% (inactive)
CCCOc1ccccc1C1NC(=O)NC(C)=C1C(=O)OCC1CCCO1 (configuration not stated)	3.08% (inactive)
COC(=O)c1ccccc1NC(=O)CCCn1nc([N+](=O)[O-])c(Cl)c1C	-3.89% (inactive)
O=c1c2ccc(-c3ncc(-c4ccccc4)o3)c3cccc(c32)c2nc3cccc4cccc(c43)n12	-3.12% (inactive)
O=C(Nc1nc2ccccc2n1CCOc1ccccc1)c1cccs1	8.38% (inactive)
CCC(=O)N1CCc2cc(OC)c(OC)cc2C1COc1cccc(C(F)(F)F)c1 (configuration not stated)	-6% (inactive)
COc1ccc(C2Nc3ccccc3NC3=C2C(=O)CC(c2cccc([N+](=O)[O-])c2)C3)cc1 (configuration not stated)	0.48% (inactive)
O=C1Nc2ccccc2C1=Nc1ccc(O)cc1	87.3% (active)
CCN(CC)c1ccc2cc(C(=O)O)c(=O)oc2c1	-6.88% (inactive)
CC(=O)Oc1ccccc1C(=O)NCCc1ccccc1	3.04% (inactive)
CCCCCn1c(=O)[nH]c2cc(C(=O)NC(C)C)ccc2c1=O	-3.1% (inactive)
Cc1ccc2nc3c(nc2c1)C(=O)c1ccccc1C3=O	-16.2% (inactive)
COc1ccc(-n2ncc3c(N4CCc5ccccc54)ncnc32)cc1	-7.74% (inactive)
O=C(COc1ccc(C2CCCCC2)cc1)Nc1ccc(-c2nc3ncccc3o2)cc1	-12.3% (inactive)
CN(CCC#N)C(=O)CN1C(=O)COc2ccc(C(C)(C)C)cc21	2.44% (inactive)
CC(=O)CCC=C(C)CCC=C(C)C	-6.82% (inactive)
Clc1ccc2nc(-c3ccsc3)c(NC3CCCCC3)n2c1	1.17% (inactive)
COc1ccc(-n2ncc3c(N4CCCc5ccccc54)ncnc32)cc1	43.9% (active)
CCOc1ccc(N=Cc2c(O)c(C(=O)Nc3ccccc3C)cc3ccccc23)cc1	79.8% (active)
NC(=O)C1CCN(C(=O)c2ccc3nc4ccccc4c(=O)n3c2)CC1	12.3% (inactive)
CCC(C)(C(=O)NC1CCCCC1)N(C(=O)CC1NC(=O)NC1=O)c1ccccc1 (configuration not stated)	-2.16% (inactive)
O=C(O)c1c[nH]c2ccc(S(=O)(=O)N3CCN(c4cccc(Cl)c4)CC3)cc2c1=O	-20.1% (inactive)

SMILES	inhibition
O=C(CSc1nc2ccccc2[nH]1)c1cccs1	-10.8% (inactive) and -0.41% (inactive)
CCCCNC(=O)C1CCC(=O)N1CCc1ccccc1 (configuration not stated)	-1.84% (inactive)
COc1ccc(C2C3=C(CCCC3=O)OC3=C2C(=O)CCC3)cc1	0.11% (inactive)
COc1ccccc1CNC(=O)c1cc(-c2ccc(Br)s2)nc2ccccc12	-1.85% (inactive)
COc1cc2ccccc2cc1C(=O)Nc1nc(-c2c(OC)ccc3ccccc23)cs1	-0.5% (inactive)
Cc1cc(N2CCOCC2)nc2ccc(NC(=O)c3ccc(F)cc3)cc12	-5.58% (inactive)
CN(C(N)=O)C1CCS(=O)(=O)C1 (configuration not stated)	2.31% (inactive)
COc1ccc2cc(-c3nnc(Nc4ccccc4F)s3)c(=O)oc2c1	-11.4% (inactive)
CC(C)(C)c1ccc(C(=O)NCc2n[nH]c(=S)n2-c2cccc(C(F)(F)F)c2)cc1	4.88% (inactive)
O=C(NCCc1ccccc1)C1Cc2ccccc2CN1S(=O)(=O)c1cccs1 (configuration not stated)	-6.94% (inactive)
CCCCNC(=O)c1c[nH]c2ccc(S(=O)(=O)Nc3cccc(OC)c3)cc2c1=O	-22.6% (inactive)
Cc1cccc(-n2ncc3c(N4CCc5ccccc54)ncnc32)c1	-10.6% (inactive) and 1.75% (inactive)
COc1ccc(C2C=C(c3ccc(OC(F)F)cc3)Nc3ncnn32)cc1 (configuration not stated)	4.5% (inactive)
CC(=O)C1=NN(c2ccccc2)C(c2c[nH]c3ccccc23)N1c1ccc(N2CCOCC2)c(Cl)c1 (configuration not stated)	-3.29% (inactive)
CCOC(=O)C1CCN(S(=O)(=O)c2ccc(I)cc2)CC1	-2.44% (inactive)
COC(=O)C1=CN(C)C=C(C(=O)OC)C1c1cc(OC)ccc1OC	1.92% (inactive)
COC(=O)c1ccc2c(c1N)C(=O)c1ccccc1C2=O	-200% (inactive)
COc1ccc(NC(=O)CSc2nc3nc(C)cc(C)n3n2)c(OC)c1	-15.5% (inactive)
Cc1cc2c(c(=O)[nH]1)C(=O)NC2=O	-1.31% (inactive)
O=C(OC(c1ccccc1)c1nccc2ccccc12)c1ccc([N+](=O)[O-])cc1 (configuration not stated)	-10% (inactive)
CC1Cc2nc(SCC(=O)Nc3cccc(C(F)(F)F)c3)n(C)c(=O)c2S1 (configuration not stated)	-7.37% (inactive)
O=C(CCCOc1ccc(Br)cc1)Nc1ncc(Cc2ccc(F)cc2)s1	-2.12% (inactive)
CCC(C(=O)Nc1c2c(nn1-c1ccc([N+](=O)[O-])cc1)CSC2)c1ccccc1 (configuration not stated)	-13.7% (inactive)

SMILES	inhibition
O=S(=O)(Nc1ccccn1)c1ccccc1	-1.79% (inactive)
S=c1[nH]ncn1-c1cccnc1	40.8% (active)
COc1ccc(CN2CCN(S(=O)(=O)c3cc(Br)c(Br)s3)CC2)c(OC)c1OC	-1% (inactive)
Cc1cc2c3c(ccc(N)c3n1)C(=O)c1ccccc1-2	127% (active)
COc1cc(OC)c(C2C(C(=O)O)c3cc(OC)c(OC)cc3C(=O)N2C)cc1OC (configuration not stated)	4.71% (inactive)
Cc1[nH]c2ccccc2c1C=Nc1ccc(O)cc1	121% (active)
O=C(NCCC1=CCCCC1)c1ccc2c(=O)n(Cc3cccc(Br)c3)c(=S)[nH]c2c1	-9.75% (inactive)
O=C1C2CC=C(Cl)CC2C(=O)N1c1ccc(O)cc1 (configuration not stated)	-3.22% (inactive)
Cc1ccccc1CN1CCN(CC(=O)NCc2ccccn2)C1=O	45.7% (active) and 3.37% (inactive)
COc1ccc([N+](=O)[O-])cc1NC(=O)c1c([N+](=O)[O-])cnn1C	-2.94% (inactive)
O=C(OCC(=O)N1CCCC1)c1ccco1	-8.04% (inactive)
Cc1cc(N2CC(C)CC(C)C2)nc2ccc([N+](=O)[O-])cc12 (configuration not stated)	-9.05% (inactive)
O=C(Nc1nc(-c2cccs2)cs1)c1ccc(S(=O)(=O)N2CCc3ccccc3C2)cc1	-43.5% (inactive)
Cc1ccc(-c2nc3ccccc3c(C(=O)O)c2C)s1	-5.29% (inactive)
Cc1ccccc1CN1CCN(CC(=O)NCc2cccs2)C1=O	-7.12% (inactive)
CCOC(=O)c1ccc(N2C(=O)C3CCCCC3C2=O)cc1 (configuration not stated)	-3.67% (inactive)
Cc1ccc(/C(O)=C2\C(=O)C(=O)N(CCC(=O)O)C2c2ccc(Br)cc2)cc1 (configuration not stated)	-1.96% (inactive)
O=C1NCCCC1C(=O)NC1CCCCC1 (configuration not stated)	-10.1% (inactive)
CN(C)/C=C1/C(=O)Nc2ccccc21	-2.07% (inactive)
CCc1ccccc1NC(=O)c1cc2cc3ccc(OC)cc3nc2o1	17.8% (inactive)
O=C(Nc1ccc(-c2nc3ccc(NC(=O)c4ccc(Br)o4)cc3[nH]2)cc1)c1ccc(Br)o1	-23.6% (inactive)
CC(C)CCOC(=O)c1c2c(n3ccccc13)C(=O)c1ccccc1C2=O	34.6% (active)
CCC(=O)N1CCc2cc(S(=O)(=O)CCC(=O)N3CCN(c4cccc(OC)c4)CC3)ccc21	3.36% (inactive)

SMILES	inhibition
Cc1ccc(-c2csc(Nc3ccccc3)n2)c(C)c1	-4.17% (inactive)
C(=N\n1cnnc1)/c1cccnc1	-6.33% (inactive)
COc1cccc(-c2nn(C)c3sc(C(=O)NCCCOC(C)C)cc23)c1	-12.3% (inactive)
CC(=O)COc1cc(C)cc2oc(=O)c(Cc3ccccc3)c(C)c12	4.62% (inactive)
N#Cc1c(N2CCCCCC2)ncc2cc3ccccc3nc12	143% (active)
O=c1cc(-c2ccccc2)nc(SCCOc2ccc(Cl)cc2)[nH]1	-2.33% (inactive)
CN1C(=O)c2ccccc2C(C(=O)N2CCC(Cc3ccccc3)CC2)C1c1c[nH]c2ccccc12 (configuration not stated)	6.73% (inactive)
COc1ccc(NC(=O)Nc2cccc3cccnc23)cc1	-2.7% (inactive)
COc1ccc(-c2nc(CS(=O)CC(=O)N3CCc4ccccc4C3)c(C)o2)cc1 (configuration not stated)	-4.26% (inactive)
O=C(NCCCN1CCCC1)c1ccc(N2CCCC2=O)cc1	2.82% (inactive)
c1ccc2[nH]c(-c3nc4ccccc4[nH]3)nc2c1	-4.13% (inactive)
CC1CC(C)CN(CCCNC(=O)C2c3ccccc3C(=O)N(C)C2c2cccs2)C1 (configuration not stated)	4.52% (inactive)
COc1ccc(-c2nc(CS(=O)CC(=O)NCc3cccnc3)c(C)o2)cc1OC (configuration not stated)	-5.12% (inactive)
CCOc1ccc(S(=O)(=O)NC2CCCC2)c2cccnc12	-6.1% (inactive)
COc1ncnc2c1N=C1CC(C)(C)CC(N)=C1S2	56.3% (active)
O=C(O)c1ccccc1C(=O)Nc1cccc2cccnc12	52.6% (active)
O=C(C1CCC(Cn2c(=O)[nH]c3ccccc3c2=O)CC1)N1CCN(Cc2ccccc2)CC1 (configuration not stated)	-3.1% (inactive)
CCN(CC)c1ccc2cc(C(N)=O)c(=Nc3ccc(C(N)=O)cc3)oc2c1	3.05% (inactive)
Cc1c(Cl)cccc1NC(=O)c1cc(S(=O)(=O)N2CCC(C)CC2)ccc1F	-5.5% (inactive)
O=c1oc2ccc(Cl)cc2cc1-c1cn2cc(Cl)cc(Cl)c2n1	-12.1% (inactive)
O=C(CC1Sc2ccccc2NC1=O)NCCCSC1CCCCC1 (configuration not stated)	5.8% (inactive)
COC(=O)C1=C(C)NC2=C(C(=O)CC(c3ccccc3Cl)C2)C1c1ccc2c(c1)OCO2 (configuration not stated)	-2.26% (inactive)
COCCn1c(=S)[nH]c2cc(C(=O)N3CCN(C(=O)c4ccco4)CC3)ccc2c1=O	2.47% (inactive)
